# Test results: paper PMC4336329 (PLoS ONE, 2015)
# Among all 310,000 compounds or so, about 14,000 (4.5%) showed an effect of 50% or more. Effects have a minus sign here. The sample holds strong results, similar compounds and a random draw of the others, so the mix is not that of the screen.
# Biological target: human ether-à-go-go-related gene (hERG) potassium channel (human, UniProt Q12809)
# Test: primary screen, population patch clamp on CHO cells stably expressing hERG; higher = less effect of the substance
# 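Also: peak tail current of the secondary pulse compared with the same well before compound.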
# Chain of human ether-à-go-go-related gene (hERG) potassium channel (Q12809 whole entry, looked up): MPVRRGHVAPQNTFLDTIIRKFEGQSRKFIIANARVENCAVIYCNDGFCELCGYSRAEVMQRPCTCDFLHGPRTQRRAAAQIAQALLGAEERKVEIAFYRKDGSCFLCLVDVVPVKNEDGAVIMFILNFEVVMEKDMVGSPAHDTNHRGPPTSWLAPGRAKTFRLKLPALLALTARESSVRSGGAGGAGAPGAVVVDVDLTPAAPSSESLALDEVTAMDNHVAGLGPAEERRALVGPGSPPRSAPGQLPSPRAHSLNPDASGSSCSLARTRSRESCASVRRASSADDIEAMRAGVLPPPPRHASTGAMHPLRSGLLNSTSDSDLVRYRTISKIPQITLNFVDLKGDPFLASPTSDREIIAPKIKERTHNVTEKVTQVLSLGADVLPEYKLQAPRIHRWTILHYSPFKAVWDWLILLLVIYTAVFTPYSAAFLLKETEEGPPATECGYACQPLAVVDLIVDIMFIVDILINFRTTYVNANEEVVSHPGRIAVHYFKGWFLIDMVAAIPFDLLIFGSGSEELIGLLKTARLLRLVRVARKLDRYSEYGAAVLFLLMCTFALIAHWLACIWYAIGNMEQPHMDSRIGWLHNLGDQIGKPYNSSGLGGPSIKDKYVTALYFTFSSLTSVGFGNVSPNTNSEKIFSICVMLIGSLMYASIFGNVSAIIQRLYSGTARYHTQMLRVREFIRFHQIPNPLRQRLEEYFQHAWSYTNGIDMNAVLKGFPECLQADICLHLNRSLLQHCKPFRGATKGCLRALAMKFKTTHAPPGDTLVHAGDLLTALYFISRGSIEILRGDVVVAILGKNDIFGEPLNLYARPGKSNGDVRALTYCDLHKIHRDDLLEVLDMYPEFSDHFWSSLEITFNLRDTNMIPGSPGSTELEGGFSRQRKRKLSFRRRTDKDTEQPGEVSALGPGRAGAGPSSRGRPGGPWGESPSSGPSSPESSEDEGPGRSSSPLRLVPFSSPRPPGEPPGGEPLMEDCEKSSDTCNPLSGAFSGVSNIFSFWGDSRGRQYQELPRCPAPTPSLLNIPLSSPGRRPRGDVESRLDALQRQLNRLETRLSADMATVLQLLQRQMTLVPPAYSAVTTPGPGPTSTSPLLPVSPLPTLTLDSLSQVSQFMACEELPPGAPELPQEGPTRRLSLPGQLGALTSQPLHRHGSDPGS
row,Structure (SMILES),"hERG current change (%, negative = inhibition) at 10uM"
1,CC1CN(CCOc2ccc(Cl)cc2Cl)CC(C)O1.O=C(O)C(=O)O (centres unmarked),-24.6%
2,Cc1ccc(SCCC(=O)NCc2ccncc2)cc1,-61.9%
3,O=C(Nc1cccc(Cl)c1)N1CCN(C/C=C/c2ccccc2)CC1,-68.5%
4,CC(C)(C)[C@]1(O)CCN2C[C@H]3c4ccccc4CCc4cccc(c43)[C@@H]2C1.Cl,-78.3%
5,O.O=C(NCc1nc2ccccc2[nH]1)c1ccc(Cl)c(S(=O)(=O)N2CCCC2)c1,-14.3%
6,COc1ccc2c(c1)C(=O)N(c1ccc(C)cc1C)C(=O)C2,7.6%
7,Cc1c(C(=O)Nc2cccc(S(=O)(=O)N3CCCC3)c2)oc2ccccc12,5.98%
8,CS(=O)(=O)N(CC(=O)N1CCCCC1)c1cccc(F)c1,13%
9,O=C(C1CCN(c2ncnc3c2nc2n3CCCCC2)CC1)N1CCCCC1,16%
10,O=S(=O)(c1cccs1)N1CCN(c2ccc(F)cc2)CC1,-43.1%
11,Cc1ccccc1NC1=NCC(c2ccc([N+](=O)[O-])cc2)S1 (centres unmarked),-44.9%
12,CCOC(=O)C1CCCN(Cc2nc(Cc3ccccc3Cl)no2)C1 (centres unmarked),-14.1%
13,CSc1nnc2ccc(-c3cccs3)nn12,-8.27%
14,CC12CCC(=O)N1C(C(=O)OCC(=O)Nc1cccc(Br)c1)CS2 (centres unmarked),6.89%
15,CCOC(=O)C1(Cc2ccccc2)CCCN(Cc2ccc(OCCO)cc2)C1 (centres unmarked),-1.04%
16,O=C(CCC(F)(F)F)N1CCC(CO)(CCc2ccccc2)CC1,-12%
17,O=C(Cn1[nH]c(=O)c2ccccc2c1=O)OCC(=O)N(Cc1ccccc1)Cc1ccccc1,4.4%
18,CN(C(=O)c1cc2c(s1)-c1ccccc1S(=O)(=O)C2)c1ccccc1,-0.0159%
19,O=C(O)c1ccc(C(=O)O)c(C(=O)c2ccc(NC(=O)c3ccccc3)cc2)c1,8.99%
20,COc1ccc(C(=O)NC(=S)N2CCN(c3ccccc3OC)CC2)cc1,-21.6%
21,O=S(=O)(NCc1cccnc1)c1cccc2cccnc12,6.44%
22,NC(=O)C1(N2CCCCC2)CCN(C2CC(=O)N(Cc3ccc(N4CCCC4=O)cc3)C2=O)CC1 (centres unmarked),5.32%

row,Structure (SMILES),"hERG current change (%, negative = inhibition) at 10uM"
1,CCCCn1c(CN2CCN(c3ccc(F)cc3)CC2)nc2c1c(=O)n(C)c(=O)n2C,-25%
2,Cc1cccc(NC(=O)CN2CCN(C(=O)C(C)Oc3ccc(C#N)cc3)CC2)c1C (centres unmarked),-76.9%
3,CCOc1ccccc1CNC(=O)C1CCC(=O)N1C(C)C (centres unmarked),1.56%
4,COCCC(=O)N1CCC(C(=O)Nc2ccc(Oc3ccccc3)nc2)CC1,17.6%
5,COc1ccccc1NC(=O)Nc1nn(C)c2cccc(OC)c12,2.03%
6,Cc1ccc(C(=O)N/C(=C\c2ccc(-c3cccc([N+](=O)[O-])c3)o2)C(=O)NCCCN2CCOCC2)cc1,-74.9%
7,COc1ccc(S(=O)(=O)N2CCCC(C(=O)NCC3CCCO3)C2)cc1OC (centres unmarked),11%
8,O=c1c2ccccc2c(-c2ccccc2)nn1-c1ccc(Cl)c(Cl)c1,13.3%
9,CC1(C)CNC(=O)CC(C)(C)N1,4.53%
10,COc1ccc(-c2nnc(OCc3nc4ccccc4n3C)c3ccccc23)cc1,-40.2%
11,COc1cccc(-c2cc(C(=O)NC3CC3)c3ccccc3n2)c1,-51.2%
12,CCOc1ccc2nc(C)cc(C(=O)O)c2c1,-2.09%
13,CC1CC(C)CN(CC(=O)c2cccs2)C1 (centres unmarked),-9.99%
14,Cc1cc(C(=O)N2CCN(Cc3ccccc3)CC2)ccc1[N+](=O)[O-],-32%
15,CCN(CC(=O)Nc1ccccc1C(F)(F)F)C(=O)/C=C/c1ccc(Cl)c([N+](=O)[O-])c1,10.1%
16,C=CCn1c(SCC(=O)C(C)(C)C)nnc1-c1cccs1,-14.3%
17,CC(=O)Nc1ccc(S(=O)(=O)NNC(=O)c2ccc(S(=O)(=O)N3CCCCC3)cc2)cc1,6.41%
18,O=C(O)CC1(CC(=O)NCc2cc(F)cc3c2OCOC3)CCCCC1,6.25%
19,CCCOc1ccc(-c2c(C(=O)N/N=C/c3ccccc3OCC)nnn2-c2nonc2N)cc1,22.7%
20,CN(C)C(CNC(C(=O)Nc1ccc(F)cc1)c1ccccc1)c1ccccc1 (centres unmarked),-70.6%
21,Cc1ccc(Nc2nc(N)nc(CCl)n2)cc1,1.76%
22,Cc1ccc(-c2ccc(=O)n(CCC(=O)NCc3ccccn3)n2)cc1,-61%
